Sampled rows, rich in hits. Any-hit rate of the full collection: about 4.7%.
DAT uptake mod: human DAT dopamine uptake with cocaine, either direction; B-score at 10 µM; 110,000 tested, 1.3% active; AID 449768; Q01959; LLC-PK1 hDAT cells, [14C]-dopamine uptake with cocaine IC80; actives deviate in either direction;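 active = Z score or B-score, a plate-position-corrected score, falls beyond the plate's 99.7% confidence bounds, in either direction; inactive = both scores lie inside the 99.7% bounds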
Target sequence (Q01959 whole entry, looked up): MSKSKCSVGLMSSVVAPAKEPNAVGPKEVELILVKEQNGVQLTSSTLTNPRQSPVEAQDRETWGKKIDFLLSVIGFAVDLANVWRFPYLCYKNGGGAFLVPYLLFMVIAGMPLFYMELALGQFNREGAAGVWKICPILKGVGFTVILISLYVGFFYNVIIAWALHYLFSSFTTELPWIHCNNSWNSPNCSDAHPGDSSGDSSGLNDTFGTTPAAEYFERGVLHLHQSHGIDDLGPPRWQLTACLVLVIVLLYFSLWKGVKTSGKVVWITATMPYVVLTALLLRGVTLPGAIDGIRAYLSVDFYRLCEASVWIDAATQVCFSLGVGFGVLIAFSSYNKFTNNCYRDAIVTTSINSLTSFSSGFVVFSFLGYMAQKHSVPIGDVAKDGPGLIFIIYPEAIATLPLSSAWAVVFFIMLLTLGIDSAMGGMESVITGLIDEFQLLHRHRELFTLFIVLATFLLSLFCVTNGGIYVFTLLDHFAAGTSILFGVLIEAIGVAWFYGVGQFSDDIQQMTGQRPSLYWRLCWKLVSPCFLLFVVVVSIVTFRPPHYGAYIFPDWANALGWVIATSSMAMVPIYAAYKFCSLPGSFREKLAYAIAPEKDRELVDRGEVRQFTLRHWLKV
Cav3 T inh: blocks human Cav3.2 T-type calcium channel | AID 449739 | B-score at 10 µM | Cav3.2-expressing cells, Fluo-4 calcium fluorescence FDSS; stronger effect = lower value | 100,000 tested, 4% active;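 active = single-dose well whose peak fluorescence ratio is a statistical outlier from its plate by either plate-standardised score or position-corrected B-score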
SDO1 yeast rescue: sdo1-depleted yeast growth rescue | S. cerevisiae sdo1-depleted JHY4D growth rescue, OD600 30 h; stronger effect = higher value; pdr5 snq2 efflux-pump mutant strain | z-score at 10 µM | 140,000 tested, 0.21% active | AID 817;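 active = z-score above 3 at both the 24 hr and the 30 hr optical density reads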
PLK1 inh: blocks human PLK1 kinase activity; P53350; recombinant PLK1 kinase, TR-FRET peptide phosphorylation; inhibition, % at 10 µM; 97,000 tested, 0.53% active; AID 619;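 active = inhibition of 50% or more in the single-concentration screen; inactive = inhibition below 50%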
Plk1 PBD FP: inhibitors of human Plk1 polo box domain binding. P53350. Plk1 PBD phosphopeptide binding, fluorescence polarization. inhibition, %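 (tested at about 20 µM)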. 97,000 tested, 0.13% active; in the data active = inhibition above about 34%, passing the limit was not always enough
PTK2B oligo ant: antagonists of human Pyk2 oligomerization; Q293 cells, Pyk2 FERM NanoBiT luminescence; stronger effect = lower value; z-score (the deposit names both 25 µM and 10 µM); 99,000 tested, 0.83% active;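 active = Z-score of -3 or lower, scaled per plate to the spread of control and sample wells; inactive = z-score above -3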;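 note: negative z-score means lost luminescence so less FERM oligomerization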
Of the large screens only hits and unclear results are named; the others gave an inactive call.

O=C1CC(SCc2nc3ccccc3[nH]2)C(=O)N1c1ccc(F)c(Cl)c1 (stereo not given)	none
c1ccc(Cn2nnnc2C(c2cccs2)N2CCc3ccccc3C2)cc1 (stereo not given)	Cav3 T inh -3.8 (no result: PLK1 inh, Plk1 PBD FP)
CCOc1cc(C)c(Cl)cc1S(=O)(=O)NCc1ccc2c(c1)OCO2	none (no result: Cav3 T inh)
CSc1nc(-c2ccc(F)cc2)cc(=O)[nH]1	none (no result: DAT uptake mod, Cav3 T inh, PLK1 inh, Plk1 PBD FP, PTK2B oligo ant)
O=C1CCCC2=C1C(c1ccccn1)Nc1ccc(C(=O)c3ccccc3)cc1N2 (stereo not given)	none (no result: DAT uptake mod, Cav3 T inh, PLK1 inh, Plk1 PBD FP, PTK2B oligo ant)
CC(=O)SCC(=O)N=c1sc2cc(F)ccc2n1C	Cav3 T inh -6.21
Cc1ccc(OCCOc2ccc(Cl)cc2Cl)c([N+](=O)[O-])n1	none (no result: DAT uptake mod, Cav3 T inh, PLK1 inh, Plk1 PBD FP, PTK2B oligo ant)
CC(C)(C)c1cc(/C=N/NC(=O)Cc2nc3ccccc3[nH]2)cc(C(C)(C)C)c1O	Cav3 T inh -7.63
CCNC(=S)SCCOc1ccccc1C	none (no result: DAT uptake mod, Cav3 T inh, PLK1 inh, Plk1 PBD FP, PTK2B oligo ant)
Cc1nc2cc(NS(=O)(=O)c3c(C)c(C)cc(C)c3C)ccc2s1	PTK2B oligo ant -3.83
CC(=O)Nc1cccc(NC(=O)c2c(-c3c(Cl)cccc3Cl)noc2C)c1	none
Cc1ccc(CNC(=O)CS(=O)Cc2nc(-c3ccccc3C)oc2C)cc1 (stereo not given)	Cav3 T inh -4.5 (no result: PTK2B oligo ant)
CCOC(=O)C1CCCN(C(=S)Nc2cccc(Cl)c2)C1 (stereo not given)	none (no result: DAT uptake mod, Cav3 T inh, PLK1 inh, Plk1 PBD FP, PTK2B oligo ant)
CCc1cccc(CC)c1-n1c(SCn2nnc3ccccc3c2=O)nnc1-c1cccnc1	Cav3 T inh -5.28
COc1ccc(-c2cnc(SCC(=O)Nc3cc(C)on3)n2Cc2ccco2)cc1	Cav3 T inh -4.5
O=C(CN(C(=O)Cn1nnc(-c2ccccc2F)n1)c1cccc2c1CCCC2)NCc1ccccc1	Cav3 T inh -6.1
COC(=O)Cn1c(=NC(=O)CSCC(=O)NC2CCCCC2)sc2cc(OC)ccc21	none
O=C(CSc1nnc(-c2c[nH]c3ccccc23)o1)N(Cc1ccccc1)c1ccc(F)cc1	PTK2B oligo ant -3.3
Cc1cc(N2C(=O)C(=O)/C(=C(/O)c3ccc(F)cc3)C2c2ccc(Cl)cc2)no1 (stereo not given)	Cav3 T inh -6.16
N=c1c(C(=O)NCc2ccco2)cc2c(=O)n3ccccc3nc2n1CCc1ccccc1	DAT uptake mod 4.1
O=C(CSCc1cccc(CSCC(=O)Nc2ccccc2)n1)Nc1ccccc1	Cav3 T inh -6.8
Cn1cc(Br)c(C(=O)Nc2nccs2)n1	none (no result: DAT uptake mod, Cav3 T inh, PLK1 inh, Plk1 PBD FP, PTK2B oligo ant)
COc1cc2oc(=O)ccc2c(OC)c1CC(O)C(C)(C)O (stereo not given)	none (no result: DAT uptake mod, SDO1 yeast rescue, PLK1 inh, Plk1 PBD FP, PTK2B oligo ant)
CCCCNC(=O)c1sc(=S)n2c1[nH]c(=O)c1ccccc12	none
Cc1cc2nc(C3CCN(CC4COc5ccccc5O4)CC3)[nH]c2cc1C (stereo not given)	Cav3 T inh -6.3
O=C(Nc1cccc(F)c1)c1ccc(S(=O)(=O)NCC2CCCO2)cc1 (stereo not given)	Cav3 T inh -5.3
Fc1ccc(C(c2nnnn2Cc2cccs2)N2CCN(c3ccccc3)CC2)cc1 (stereo not given)	DAT uptake mod 2.2, Cav3 T inh -5.8, PTK2B oligo ant -3.5
COc1ccc(-n2cnc3cc(NCc4ccccn4)ccc32)cc1	none
O=C1CC(c2ccccc2)Cc2nc(N3CCc4ccccc4C3)ncc21 (stereo not given)	Cav3 T inh -6.2
C=CCc1cc(C)ccc1OCC(O)CN1CCN(c2ccccc2)CC1 (stereo not given)	Cav3 T inh -4.6
Cc1ccc2nc(N(CCCN(C)C)C(=O)c3sc4ccccc4c3Cl)sc2c1	none (no result: DAT uptake mod, Cav3 T inh, PLK1 inh, Plk1 PBD FP)
CCCCC(O)(C(NC=O)C(=O)OC)C(F)(F)F (stereo not given)	DAT uptake mod -8.6
CC1CCN(c2ccccc2NC(=S)NC(=O)c2cccs2)CC1	Cav3 T inh -6.3
O=C(NCc1ccco1)C1CCN(c2nc3ccccc3n2Cc2ccc(F)cc2)CC1	Cav3 T inh -8.3 (no result: PTK2B oligo ant)
COc1ccc2oc(=O)c(C(=O)N3CCN(c4ccccc4C)CC3)cc2c1	none
CCCCCCc1nc2ccccc2c(=O)n1NC(=O)c1c(O)c2cccc3c2n(c1=O)CC3	none (no result: DAT uptake mod, Cav3 T inh, SDO1 yeast rescue, PTK2B oligo ant)
COc1ccc(NC(=O)CSc2ncc(-c3ccc(F)cc3)n2Cc2ccco2)cc1	none
COc1ccc(NC(=O)CSc2nnc(-c3ccccn3)n2N)cc1	DAT uptake mod 2.5
CC(C)(C)c1cc(NC(=O)CSc2nncs2)n(-c2ccccc2)n1	none (no result: DAT uptake mod, Cav3 T inh, PLK1 inh, Plk1 PBD FP, PTK2B oligo ant)
COc1cccc(=O)c2c(C)n(C)c(C)c12	none

Screening results from PubChem BioAssay.
